The values that follow come from PubChem BioAssay (NCI).

Some test systems named below: T-47D breast; BT-549 breast; MDA-MB-435 melanoma; SW-620 colon; MCF7 breast; HCT-116 colon; HCC-2998 colon; KM12 colon; MDA-MB-468 breast.
What all share (test): NCI-60 one-dose screen, 48 h (100 = growth as untreated, 0 = no growth, -100 = all killed)
Conditions in all cases: 10 µM unless noted

This is part of a sample that, as a whole, favours compounds with a hit. Of some 83,000 tested, about 20% had one in any assay.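 Plates (96-well) were seeded with cells, treated with compound at one concentration, and incubated for 48 hours before percent growth was determined.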 A number with no mark means an inactive call. Activity calls are given as the source filed them. Rule for the calls: active = growth percent below 10; inactive = the rest.

On to `Nc1nnc(-c2cncc(Br)c2)c(-c2c[nH]c3ccc(Cl)cc23)n1`, for which the growth in the assay with T-47D breast is 34.4%; in the assay on BT-549 breast, 95.7%; with MDA-MB-435 melanoma, 35%; in the assay on SW-620 colon, 82.8%; in the assay on MCF7 breast it was 75.1%; with HCT-116 colon it was 73.7%. The results for the growth in the assay with HCC-2998 colon, in the assay on KM12 colon and with MDA-MB-468 breast were 88.8%, 74.5% and 59.4%, respectively.
As to `COc1ccc(-c2cc(-c3cc(OC)c(OC)c(OC)c3)[nH]c(=O)c2C#N)cc1`, the growth was 34.6% with T-47D breast; 70.5% with BT-549 breast; 73.6% with MDA-MB-435 melanoma; 93.4% in the assay on SW-620 colon; 86.2% in the assay on MCF7 breast; 34.7% with HCT-116 colon. The values for the growth in the assay with HCC-2998 colon, with KM12 colon and in the assay on MDA-MB-468 breast were 67.1%, 75.8% and 79.8%, respectively.
Turning to `CC(C)(C)C(=O)c1c2c(c3ccc4c5ccccc5ccc4n13)C(=O)c1ccccc1C2=O`, the growth with T-47D breast is 95.6%; in the assay on BT-549 breast, 101%; in the assay on MDA-MB-435 melanoma, 103%; with SW-620 colon, 102%; with MCF7 breast it was 75%; in the assay on HCT-116 colon, 90.7%. The growth in the assay on HCC-2998 colon was 112%; in the assay on KM12 colon, 94.4%; in the assay on MDA-MB-468 breast it was 98.7%.
Turning to `CCC(=O)c1c2c(c3ccc4c5ccccc5ccc4n13)C(=O)c1ccccc1C2=O`, the growth is 87.2% in the assay with T-47D breast; 114% with BT-549 breast; -89.8% (active) in the assay with MDA-MB-435 melanoma; 88.5% with SW-620 colon; 54% with MCF7 breast; 92.6% with HCT-116 colon. Also, the growth in the assay on HCC-2998 colon is 65.4%; with KM12 colon it was 68.9%; in the assay with MDA-MB-468 breast, 88.6%.
Consider `O=C(CSc1nc2c(c(=O)[nH]1)CCCC2)Nc1ccccc1C(=O)O`, for which the growth in the assay with T-47D breast is 105%; with BT-549 breast it was 117%; in the assay with MDA-MB-435 melanoma, 109%; in the assay on SW-620 colon, 116%; in the assay with MCF7 breast it was 85.9%; with HCT-116 colon, 96.2%. Also, the growth with HCC-2998 colon is 123%; in the assay on KM12 colon, 103%; in the assay with MDA-MB-468 breast it was 100%.
`Cc1ccc(S(=O)(=O)Nc2ccc(-c3ccc4c(c3)NC(=O)/C4=C\c3ccc[nH]3)cc2)cc1`: the growth is 18.8% in the assay on T-47D breast; 63.7% with BT-549 breast; 90.1% with MDA-MB-435 melanoma; 47.2% in the assay on SW-620 colon; 3.35% (active) in the assay on MCF7 breast; 60.6% in the assay with HCT-116 colon. For the same molecule, the growth was 106% in the assay on HCC-2998 colon, 67.1% in the assay with KM12 colon and -25.8% (active) in the assay with MDA-MB-468 breast.
Turning to `O=C(N/N=C/c1ccc(-c2cccc([N+](=O)[O-])c2)s1)c1[nH]c2ccc(Br)cc2c1-c1ccccc1`, the growth with T-47D breast is 92.5%; with BT-549 breast, 88.4%; with MDA-MB-435 melanoma, 98.3%; with SW-620 colon, 99%; in the assay with MCF7 breast, 54.4%; in the assay on HCT-116 colon, 82.9%. In addition, the growth is 107% in the assay on HCC-2998 colon, 109% with KM12 colon and 103% in the assay with MDA-MB-468 breast.
In the case of `COc1ccc2c(c1)N=c1c-2cc2c(O)[nH]c(=S)n2c1=O`, the growth with T-47D breast was 46.4%; in the assay with BT-549 breast, 32.4%; in the assay with MDA-MB-435 melanoma, 2.49% (active); with SW-620 colon it was 47.4%; in the assay on MCF7 breast, 34.6%; with HCT-116 colon, 28.6%. For the same molecule, the growth in the assay with HCC-2998 colon is 60.1%; with KM12 colon, 42.7%; in the assay with MDA-MB-468 breast, -25.9% (active).
Consider `O=S(=O)(c1nc(-c2ccc(Br)cc2)oc1-c1ccc(Cl)cc1)N1CCCC(O)C1` (stereo not given), for which the growth was 28.8% with T-47D breast; 76.1% with BT-549 breast; 60% in the assay on MDA-MB-435 melanoma; 57% with SW-620 colon; 41.5% in the assay with MCF7 breast; 42.5% in the assay on HCT-116 colon. The growth in the assay with HCC-2998 colon was 33.8%; with KM12 colon, 39%; in the assay on MDA-MB-468 breast it was 45.6%.
`CN(C)c1nc(NCCNS(=O)(=O)c2ccc(C3=Nc4c(N)nc(N)nc4NC(c4ccc(C(F)(F)F)cc4)C3)cc2)nc(N2CCOCC2)n1` (stereo not given): the growth with T-47D breast is 24.7%; in the assay with BT-549 breast, 1.02% (active); in the assay with MDA-MB-435 melanoma it was 44.3%; in the assay on SW-620 colon, 54.7%; with MCF7 breast it was 21.8%; in the assay with HCT-116 colon, 17.1%. For the same molecule, the growth with HCC-2998 colon was 27.3%; in the assay on KM12 colon, 47.8%; with MDA-MB-468 breast it was 5.66% (active).
